Screening results (PubChem)
This is one part of a sample in which hits are shown more often than they occur.
Pf Dd2 inh – qHTS Primary assay for Inhibitors of Plasmodium falciparum Dd2 growth in vitro; P. falciparum Dd2 growth, SYBR Green, 72 h; actives 4.3% (n = 120,000); Potency, µM (top dose mostly 28.9 µM), for the others: at the top dose activity, negative = inhibition, actives largely listed as inhibitors; AID 1347417, 2020; active means well fitted inhibition curve with a large enough effect;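 further: plate controls were DMSO vehicle for no effect and reference drug for full effect; nearly all actives have a fitted effect of over 65% in size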
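Infected erythrocytes (Dd2, 0.3% parasitemia, 2.5% hematocrit final) are added to compound in RPMI-1640/Albumax II medium, grown 72 h at 37C in low oxygen, then lysed with saponin/Triton-X containing SYBR Green and read by fluorescence.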
An asterisk follows results filed as active; i = inactive; [ ] = dose if it differs, or a comment. Potency means the concentration at half of the fitted maximal effect.

SMILES | Pf Dd2 inh
O=C(Cn1c(=O)n(-c2ccccc2)c(=O)c2c3c(sc21)CCCC3)Nc1ccc(F)cc1 | 19%
O=C(NCc1cccc(F)c1)N1CCC(n2cnnc2C2CC2)C1 (centres undefined) | 10%
COCCn1c(=O)[nH]c2cc(C(=O)N3CCN(c4ccccc4)CC3)ccc2c1=O | -5%
O=C(c1cc(F)c(F)c(F)c1)N1CCC2(CCCNC2)C1 (centres undefined) | 3%
O=C(c1ccoc1)N1CCCN(C2CCC3(CCNCC3)CC2)CC1 | 14%
COc1ccccc1CC(=O)N1CCCc2ncc(C(=O)N3CCCC[C@@H]3c3ccccc3)cc21 | 11µM*
CCOC(=O)CSc1nc2ccc(NC(=O)c3ccc(Cl)cc3)cc2s1 | -6%
OCCc1cc(CC2(N(CC3CC3)CC3CC3)COC2)no1 | 9%[44.1 µM]
COCCNC(=O)c1c(C)noc1-c1cc(OC)c(OC)c(OC)c1 | -9%
CCOCCn1c(=O)[nH]c2cc(C(=O)NCc3ccc(F)c(F)c3)ccc21 | -20%
COc1ccc(S(=O)(=O)N2CCC3(CC2)CC(CC(=O)NC2CC2)CCO3)cc1 (centres undefined) | 6.3µM*
CC(C)CCN(C)C(C)c1cccs1 (centres undefined) | -10%[44.1 µM]
COc1cccc(S(=O)(=O)N2CCC3(CC2)CC(N2CCOCC2)CCO3)c1 (centres undefined) | -3%
COc1ccc(-c2nnc3n2CCN(C(=O)C2CCCC2)C3)cc1 | -18%[44.1 µM]
COc1ccc(Cl)cc1C(=O)N1CC(=O)N(c2ccccc2C#N)CC1C (centres undefined) | -9%
CN(Cc1cccnc1)c1nc2c(c(=O)[nH]1)CCN(Cc1ccc(F)cc1Cl)CC2 | 2.8µM*
Cc1noc(C)c1-c1cc(-c2ccc3c(c2)C(=O)NC3)cn2cncc12 | i
COc1ccccc1-c1nc(C(=O)NC2CC2)n2ccccc12 | i
O=C(Nc1ccc2ncnc(N3CCCCC3)c2c1)c1ccccc1 | i
COc1ccc(-c2ccnc(N[C@H]3CO[C@H]4[C@@H]3OC[C@@H]4NC(=O)Nc3cccc(C#N)c3)n2)cc1 | -29%
c1cc2c(cc1N1CCC(N[C@H]3C[C@@H]4OCC[C@H]34)CC1)CCC2 | -13%
Cc1ccc(OCc2nc(C3CCN(C(=O)Cn4nc(C)cc4C)CC3)no2)cc1 | i
Cc1cc(C(=O)N(CCC(=O)NCCC(C)C)CCC(C)C)c(C)o1 | 11µM*
CN(CCc1ccccc1)Cc1cnc(S(C)(=O)=O)n1Cc1ccccc1F | i
Cc1ccc(C(=O)N2CCn3c(nnc3-c3ccncc3)C2)cc1 | 0%
SMILES | Pf Dd2 inh
Cc1cc(OC2CN(Cc3ccc(F)cc3)C2)ccc1F | i
COc1ccc(C(=O)N2CCC3(CC2)N(C)C(=O)CS3(=O)=O)c(C)c1 | 8%
CCC(C)NC(=O)C(NC(=O)c1ccc(F)cc1)C1CCN(C(=O)c2cccc(F)c2)CC1 (centres undefined) | i
COc1ccc(C2C(C(=O)Nc3ccccc3)=C(C)Nc3nc(-c4ccccc4)nn32)c(OC)c1 (centres undefined) | i
O=C(O)C1=NOC2CN(Cc3cncs3)CC12 (centres undefined) | 11%[44.1 µM]
COCCNc1ncccc1-c1noc([C@@H]2CCCN2Cc2cc(OC)c(OC)c(OC)c2)n1 | -1%
CN(C)CCO[C@H]1C[C@@H](O)C12CCN(C(=O)c1ccc3c(c1)OCO3)CC2 | -11%
COc1ccc(C(=O)N2CCC(c3nn(-c4ccc(Cl)cc4)c(=O)[nH]3)CC2)cc1 | -14%
Cc1cc(C)cc(C(=O)N2CCC(CC(=O)NCc3ccccc3)C2)c1 (centres undefined) | i
COc1cc2c(cc1OCc1ccncc1)NC(=O)C21CCN(C(C)=O)CC1 | i
CC(=O)NC1CC2(CCN(C(=O)Cc3c(C)noc3C)CC2)Oc2ccccc21 (centres undefined) | 9%
COC(=O)c1cccc(C(=O)N2CCC(Cc3nc(-c4cnccn4)no3)CC2)c1 | i
CCc1ccccc1Nc1sc(C(=O)c2ccccc2)c(N)c1S(=O)(=O)c1ccccc1 | 11µM*
O=C1[C@@H]2C[C@@H](O)CN2C2(CN(Cc3c[nH]c4ccccc34)C2)C(=O)N1Cc1ccccc1F | -6%
CCc1ccccc1NC(=O)CSc1nc2n[nH]c(C)c2c(=N)n1-c1cccc(C)c1 | -10%
CC(C)(Oc1ccc(Cl)cc1)C(=O)Nc1ccc(-c2nc3ncccc3o2)cc1 | i
COC[C@@H]1CN(C(=O)c2cc(Cl)ccc2OC)C[C@H]1C(N)=O | i
CC(=O)N1CCCN(c2ncc(S(C)(=O)=O)c(C3CCCNC3)n2)CC1 (centres undefined) | 5%
CCOCCn1c(=O)[nH]c2cc(C(=O)N(C)CCc3noc(C)n3)ccc21 | -8%
CCS(=O)(=O)c1ncc(CN(C)Cc2ccc3nonc3c2)n1CCc1ccccc1 | -19%
CCN1c2cc(C(=O)Nc3ccc(Cl)c(C)c3)ccc2C(=O)N2CCCCC21 (centres undefined) | -21%
COc1cccc(C(=O)c2cn(CC(=O)NCc3ccccc3Cl)c3nc(C)ccc3c2=O)c1 | -5%
COc1ccc(C(=O)NC(c2ccc(Cl)cc2)c2cc(Cl)c3cccnc3c2O)cc1 (centres undefined) | 2.8µM*
CCc1ccccc1NC(=O)c1ccc2c(c1)c(C)c(C)n2Cc1ccccc1 | 11µM*
CC(C)c1ccc(NC(=O)C2CCN(C(=O)c3ccc(F)cc3)CC2)cc1 | 19%
SMILES | Pf Dd2 inh
Cc1nn(-c2ccc(F)cc2)c(Oc2ccccc2F)c1CCC(=O)NCC(C)C | -6%
O=C(Cn1cccc1-c1nc(-c2ccc(F)cc2)no1)NCc1ccc(Cl)cc1 | -15%
Cc1ccsc1C(=O)N1CCN(c2cc(-c3ccc(Cl)cc3)[nH]n2)CC1 | 0%
CN(Cc1ccc2c(c1)OCO2)Cc1cc2n(n1)CCNC2 | 0%
CCCSc1oc(-c2cccs2)nc1S(=O)(=O)c1ccc(C)cc1 | -21%
Cc1ccc(C(=O)N2CCC(C(NC(=O)C(C)C)C(=O)NCC(C)C)CC2)cc1 (centres undefined) | i
Cc1ccccc1OCC(=O)NCc1nnc2c(-c3nc(C4CC4)no3)cccn12 | i
CCOc1ccc(N2CC(c3nc4ccccc4n3CCCCOc3ccc(OC)cc3)CC2=O)cc1 (centres undefined) | 13µM*
O=C(CCCc1ccccc1)N[C@@H]1CN(c2ccncn2)C[C@H]1CO | 22%
CC(NC(=O)c1ccc(CSc2nc3ccncc3n2Cc2ccc(F)cc2)cc1)c1ccccc1 (centres undefined) | 8.9µM*
CCc1ccc(Oc2nc3c(C)cccn3c(=O)c2/C=C(\C#N)c2nc3ccccc3s2)cc1 | i
COc1ccc(C(=O)N2CCCC(c3nc(C4CCOCC4)no3)C2)cc1OC (centres undefined) | 52%
CC(=O)NCCC(=O)N1CCC2(CC1)CC(N[S+](C)(=O)[O-])c1ccccc12 (centres undefined) | 16%
COc1ccc(C2Cn3nnc(C(=O)NCc4ccc(SC)cc4)c3CO2)cc1 (centres undefined) | 2%
COCCOc1ccc2c(n1)CCN(C(=O)NCCC(C)C)C2 | -2%
COCC(=O)NC[C@H]1CCN(Cc2ccc(OC)cc2)C[C@H]1N(C)C | 9%
Cc1cc(C)cc(NC(=O)N2CCCC(Cn3cnc4cccnc43)C2)c1 (centres undefined) | -11%
